Test results as given in ChEMBL document CHEMBL2218924, “A broad activity screen in support of a chemogenomic map for kinase signalling research and drug discovery” (Biochem J, 2013).

What follows are molecules tested against AMP-activated protein kinase (AMPK) alpha-1/beta-1/gamma-1 (Homo sapiens) (UniProt P54619+Q9Y478+Q13131). Details: at 1 µM.
Sequence of AMP-activated protein kinase (AMPK) alpha-1/beta-1/gamma-1 (Homo sapiens) (P54619 whole entry): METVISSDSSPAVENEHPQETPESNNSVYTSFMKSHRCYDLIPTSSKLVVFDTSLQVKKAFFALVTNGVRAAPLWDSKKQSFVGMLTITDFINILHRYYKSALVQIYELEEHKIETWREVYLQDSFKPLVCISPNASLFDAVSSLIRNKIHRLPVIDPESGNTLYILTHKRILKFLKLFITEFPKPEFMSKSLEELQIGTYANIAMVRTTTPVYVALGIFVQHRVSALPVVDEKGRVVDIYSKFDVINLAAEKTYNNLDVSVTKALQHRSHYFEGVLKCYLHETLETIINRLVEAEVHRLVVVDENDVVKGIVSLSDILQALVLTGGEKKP
Sequence of AMP-activated protein kinase (AMPK) alpha-1/beta-1/gamma-1 (Homo sapiens) (Q13131 whole entry partner): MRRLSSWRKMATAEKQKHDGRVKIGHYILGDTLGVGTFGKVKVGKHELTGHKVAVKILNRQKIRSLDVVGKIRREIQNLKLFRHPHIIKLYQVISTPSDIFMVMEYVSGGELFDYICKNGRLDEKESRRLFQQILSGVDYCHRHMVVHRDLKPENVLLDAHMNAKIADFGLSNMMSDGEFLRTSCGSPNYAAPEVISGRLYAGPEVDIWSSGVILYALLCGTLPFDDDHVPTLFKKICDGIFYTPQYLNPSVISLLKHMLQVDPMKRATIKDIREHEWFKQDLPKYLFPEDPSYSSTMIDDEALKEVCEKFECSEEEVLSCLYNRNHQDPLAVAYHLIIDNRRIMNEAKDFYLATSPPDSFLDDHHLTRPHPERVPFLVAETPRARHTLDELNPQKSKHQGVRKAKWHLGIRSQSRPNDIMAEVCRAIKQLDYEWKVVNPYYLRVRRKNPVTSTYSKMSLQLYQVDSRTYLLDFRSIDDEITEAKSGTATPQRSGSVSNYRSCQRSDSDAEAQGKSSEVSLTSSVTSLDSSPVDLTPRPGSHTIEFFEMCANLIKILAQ
Sequence of AMP-activated protein kinase (AMPK) alpha-1/beta-1/gamma-1 (Homo sapiens) (Q9Y478 2-270 partner limits assumed): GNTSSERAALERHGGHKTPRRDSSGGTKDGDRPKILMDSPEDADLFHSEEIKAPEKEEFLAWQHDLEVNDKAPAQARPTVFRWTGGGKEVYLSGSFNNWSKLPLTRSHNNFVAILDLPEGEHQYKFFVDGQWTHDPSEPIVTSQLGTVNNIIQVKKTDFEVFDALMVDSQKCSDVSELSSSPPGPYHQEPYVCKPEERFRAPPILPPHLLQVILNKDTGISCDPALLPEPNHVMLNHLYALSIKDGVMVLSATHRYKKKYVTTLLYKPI

Row | Structure (SMILES) | residual activity
1 | O=C1C(Cl)=C(N2C(=O)CCC2=O)C(=O)c2ccccc21 | 95%
2 | O=C(O)/C=C/c1cc(Br)c(Br)c(Br)c1Br | 101%
3 | Nc1n[nH]c2nc3ccccc3nc12 | 86%
4 | O=C(c1cc2cc(O)ccc2[nH]1)c1cc2cc(O)ccc2[nH]1 | 16%
5 | O=C(NC(NC(=S)Nc1ccc(F)c([N+](=O)[O-])c1)C(Cl)(Cl)Cl)C(c1ccccc1)c1ccccc1 (centres undefined) | 90%
6 | CCCCc1c(-c2ccc(OC)cc2)[nH]c2nccnc12 | 82%
7 | CCCC(=O)Oc1ccc2[nH]c(C(=O)c3cc4ccccc4[nH]3)cc2c1 | 85%
8 | NC(=O)Nc1sc(-c2ccc(F)cc2)cc1C(N)=O | 69%
9 | COc1cc2nccc(Oc3ccc(NC(=S)NC(=O)c4ccccc4C)cc3)c2cc1OC | 88%
10 | O=C1Cc2c([nH]c3ccc(Br)cc23)-c2ccccc2N1 | 75%
11 | O=C1Nc2ccc(Cl)cc2/C1=C/c1cc(Cl)c(O)c(Cl)c1 | 79%
12 | CC(C)(C)n1nc(Cc2cccc3ccccc23)c2c(N)ncnc21 | 103%
13 | COc1ccc(Cl)cc1NC(=O)Nc1cc(C)nc2ccccc12 | 88%
14 | O=c1cc(N2CCNCC2)oc2c(-c3ccccc3)cccc12 | 95%
15 | Nc1ncnc2c1c(-c1ccc(Oc3ccccc3)cc1)cn2C1CCCC1 | 99%
16 | O=C1NC(=O)c2c1c1c3ccccc3[nH]c1n1cncc21 | 49%
17 | O=c1cc(N2CCOCC2)oc2c1ccc1ccccc12 | 110%
18 | CN(C)S(=O)(=O)c1ccc2c(c1)/C(=C/c1cc3c([nH]1)CCCC3)C(=O)N2 | 43%
19 | CCOC(=O)c1c(C)[nH]c(/C=C2\C(=O)Nc3ccccc32)c1C | 80%
